Screening data (PubChem)
NR2F2 inh: NR2F2 (human) inhibition, primary screen; HEK293T NGFI-A luciferase reporter, luminescence; inhibition, % at 8.6 µM; AID 686940; P24468; actives 0.7% (n = 370,000);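 active means inhibition above a per-plate cutoff, mean inhibition of test wells between control levels plus 3 SD, cut at about 38% in these data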;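 further: cells cotransfected with COUP-TFII expression vector driving the NGFI-A reporter; 0% = median of COUP-TF2 test wells and 100% = reporter-only cells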
SRC1 inh: human NCOA1 inhibition; Q15788; HEK293 GAL4-SRC1 luciferase reporter, luminescence; inhibition, % at 3.6 µM; actives 0.12% (n = 360,000); AID 588354;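 active means inhibition above the campaign mean plus 3 SD, with each screening campaign given its own cutoff, cut at about 60% in these data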;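 further: 0% = DMSO treated cells and 100% = gossypol at 36 µM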
NCOA2 inhibitor: human SRC2 (NCOA2) inhibition; HEK293 GAL4-SRC2 luciferase reporter, luminescence; inhibition, % at 9 µM; actives 0.17% (n = 370,000); AID 651957;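 active means inhibition above the mean inhibition of all tested compounds plus 3 SD, set per campaign, cut at about 52% in these data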;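 further: 0% = DMSO treated cells and 100% = cells given Gossypol at 36 µM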
SRC3 inh: inhibitors of human steroid receptor coactivator 3 (SRC3); Q9Y6Q9; HEK293 GAL4-SRC3 luciferase reporter, luminescence; inhibition, % at 3.6 µM; actives 0.17% (n = 360,000);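 active means inhibition above a per-campaign cutoff, the mean of all compounds plus 3 SD, cut at about 60% in these data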;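 further: 0% = DMSO-treated cells and 100% = gossypol-treated cells at 36 µM; higher means less SRC3-driven luciferase light from the GAL4 reporter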
LRH-1 inv ag: NR5A2 inverse agonism in reporter assay. O00482. actives 0.13% (n = 360,000). AID 602396. inhibition, % at 3.6 µM. HEK293T StAR-luciferase reporter, LRH-1 transfected, 24 h;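 active means inhibition above the mean inhibition of all tested compounds plus 3 SD, cut at about 73% in these data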;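 further: 0% = DMSO wells and 100% = reporter-only cells lacking LRH-1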
GalR3 antag: human GalR3 antagonism; inhibition, % at 3 µM; HEK293 GalR3-CNG cAMP membrane potential fluorescence; galR3 body fused to GalR1 C-terminus; actives 0.44% (n = 360,000); O60755;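 active means inhibition above the screen-wide average plus 3 SD, cut at about 13% in these data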;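 further: forskolin and galanin both at EC90 stimulate the cells; cAMP rise reported by CNG channel membrane potential dye signal; 0% = forskolin plus galanin with DMSO and 100% = forskolin alone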
Target sequence (O60755 1-299 limits assumed): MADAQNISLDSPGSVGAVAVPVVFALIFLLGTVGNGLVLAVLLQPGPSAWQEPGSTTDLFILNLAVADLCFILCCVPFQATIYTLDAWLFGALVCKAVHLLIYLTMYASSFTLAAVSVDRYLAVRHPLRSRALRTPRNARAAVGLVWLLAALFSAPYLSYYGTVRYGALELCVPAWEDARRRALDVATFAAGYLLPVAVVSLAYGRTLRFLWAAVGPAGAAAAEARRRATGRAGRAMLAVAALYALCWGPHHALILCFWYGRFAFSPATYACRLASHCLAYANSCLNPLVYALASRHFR
GalR3 antag conf: GalR3 (human) antagonism, confirmation. shares compounds with GalR3 antag. AID 652245. HEK293 GalR3 CNG cAMP biosensor, membrane potential fluorescence; galR3 fused to GalR1 carboxy tail; challenged with forskolin and galanin at EC90. actives 59% (n = 1,600). inhibition, % at 3 µM;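 active means inhibition above the primary screen's cutoff, the mean inhibition of all screened compounds plus 3 SD, cut at about 13% in these data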;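 further: 0% = forskolin plus galanin and 100% = forskolin alone with DMSO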
CNG parental: counter-screen for GalR3 antagonists: nonspecific agonists in parental HEK-CNG cells. actives 10% (n = 1,600). shares compounds with GalR3 antag. activation, % at 3 µM. HEK293-CNG parental cells, cAMP membrane potential fluorescence; normalised: DMSO wells 0%, forskolin wells 100%; in the data active means activation above about 1.3%
* hit, by the source's call; / = no result shown. Sampled rows, rich in hits. Any-hit rate of the full collection: about 1.1%.

SMILES | NR2F2 inh | SRC1 inh | NCOA2 inhibitor | SRC3 inh | LRH-1 inv ag | GalR3 antag | GalR3 antag conf | CNG parental
O=c1[nH]c2cccnc2c2ccsc12 | -26 | -7 | -44 | 2 | 6 | 23* | 17* | 0
CC(=O)N[C@@H]1C[C@@H]2O[C@H](CO)CC[C@@H]2O[C@@H]1CCc1ccc(C#CC2(O)CCCC2)cc1 | -5 | / | -19 | / | / | / | / | /
COc1cc2[nH]c(C(=O)Nc3ccc4c(c3)OCCO4)cc2c(OC)c1OC | -28 | 15 | 2 | 7 | -17 | -2 | / | /
CCc1ccc(CNCc2ccc(OCC(O)CN(C)Cc3ccccc3)cc2)nc1 (stereo unspecified) | 35 | 0 | 32 | 5 | 6 | 56* | 14* | 15*
CCCCCCNS(=O)(=O)c1ccc(NC(=O)C2CCCO2)cc1 (stereo unspecified) | -6 | 12 | 8 | 19 | 17 | 15* | 26* | 0
CCc1ccc(N(C(=O)c2snc(C(N)=O)c2N)C(C(=O)NC2CCCC2)c2ccco2)cc1 (stereo unspecified) | 20 | -58 | -11 | -7 | 2 | -8 | / | /
COC(OC)c1ccnc(-c2ccc(OC(=O)c3cccs3)cc2)n1 | -2 | -29 | -14 | 1 | -12 | 17* | 5 | 0
COc1ccccc1NC(=O)CSC1=NC(=O)C(Cc2ccccc2)C(=O)N1 (stereo unspecified) | 10 | 2 | 11 | -10 | -3 | 13* | -3 | 0
COc1ccc(/C=C2\Sc3ccc(C(=O)NC4CC4)cc3N(C)C2=O)cc1OC | -10 | -6 | 15 | -22 | 8 | 6 | / | /
Cc1ccc(S(=O)(=O)N2CCCC2C(=O)N2CCc3ccccc3C2)cc1C (stereo unspecified) | 0 | / | 7 | / | / | / | / | /
CCCn1c(NC(=O)c2ccccc2)nc(Cc2ccccc2)c1Cc1ccccc1 | -4 | / | 8 | / | / | / | / | /
COc1cccc(N2CCN(c3c(C#N)c(C(F)(F)F)nn3C)CC2)c1 | 51* | 36 | 35 | 31 | -7 | -5 | / | /
CCCc1cc(-c2[nH]ncc2-c2ccc(C(=O)OCC)o2)c(O)cc1O | -1 | 2 | -8 | 12 | 12 | 31* | 17* | -1
Cc1ccc(NC(=O)CSc2ncnc3ccccc23)cc1S(=O)(=O)N1CCCCCC1 | 37 | -1 | 34 | 20 | 7 | 96* | 108* | -2
COc1ccc(COC(=O)C2=C(C)NC(=O)NC2c2ccc(O)c(OC)c2)cc1 (stereo unspecified) | 5 | 1 | -10 | 3 | -5 | 8 | / | /
C/C(=C/c1nc(N)n(Cc2ccccc2)c1Cc1ccccc1)Cn1[nH]c(=O)n(-c2ccccc2)c1=O | 5 | / | 27 | / | / | / | / | /
COc1ccc(S(=O)(=O)NCc2ccccn2)cc1 | 1 | -3 | -28 | -8 | -15 | 15* | 20* | 0
CC(C)[C@@H]1NC(=O)[C@H]2C[C@@]3(c4ccccc4)c4ccccc4N[C@H]3N2C1=O | -3 | / | 12 | / | / | / | / | /
CCOC(=O)c1cc(-c2ccc(C#N)cc2)nc2c1c(C)nn2CCC#N | 0 | -1 | 11 | -12 | -6 | 22* | 2 | 1.7*
Cc1nnc(SCc2nc3scc(-c4ccccc4)c3c(=O)[nH]2)s1 | -14 | -13 | -2 | -7 | 6 | 14* | 5 | 1
CC(C)(CO)NCc1cccc(OCc2ccc(Cl)cc2)c1 | -4 | -11 | -2 | -8 | -1 | -7 | / | /
COc1ccc(C(=O)N2CCN(c3ncnc4c(-c5ccccc5)nsc34)CC2)cc1 | -13 | -5 | -17 | -34 | 12 | -8 | / | /
O=C(NCCc1ccccc1)OCc1cn(Cc2ccccc2C(F)(F)F)nn1 | -14 | / | 12 | / | / | / | / | /
O=C(CN1CCN(C(=O)CNC(=O)c2ccc3c(c2)OCO3)CC1)Nc1ccccc1Cl | -14 | -15 | 16 | -7 | 2 | 4 | / | /
COc1ccc(-c2nn3c(C4CCCCC4)nnc3s2)cc1OC | -20 | -20 | -41 | -17 | 35 | 17* | 24* | 1
